Results as given in the OligoGym collection.

Biological target: AMOTL1
Experiment: pooled miR-30 sensor sort-seq; sequence = guide strand
Details: shRNA
Also: reference of the scale not given here.

| Sequence | sensor-assay potency score (higher = more potent) |
| --- | --- |
| TAGCAGTCTCTAGTCGATCTCG | -0.33 |
| TTCTTTTTCAAACTTGTGGAGC | -0.646 |
| TTGTCAGTCTGTGTGCTGCTGT | 0.0814 |

Biological target: AMPH
Experiment: as above
Details: shRNA

| Sequence | sensor-assay potency score (higher = more potent) |
| --- | --- |
| TTACTTTAGAACAATCTGTGAA | -0.181 |
| TAATTCATCACATCTTCTGCAG | -0.0381 |
| TAGAGATTCGACTCTCATCCTT | 0.077 |
| TTGTGAATAATGAAGTATCCTG | -0.215 |
| TAACATAAAATCCAACTCGTCT | -0.296 |
| TTCTTCGAACTGTTCGTCTTTT | -0.66 |
| TCATAGTCCACTAGCTTCCTGC | -0.747 |
| TAAATGAACCACCAGAAGCCGG | -1.23 |
| TAGTCCACTAGCTTCCTGCTGC | 0.262 |
| TTTTACTTTAGAACAATCTGTG | 0.225 |
| TTGATTGCTGCTAAATATCCTC | -0.275 |
| TTAACATAAAATCCAACTCGTC | -0.669 |
| TTTTTGATGGAAGTCTTCCCAC | -0.336 |
| TACTTTAGAACAATCTGTGAAG | -0.229 |
| TTGCTGCTAAATATCCTCGGAG | -0.441 |
| TGATTTGGACTTGCTGTCGGGC | -0.73 |
| AAACTCTTCAAACACTTTCTGT | -0.65 |
| TTCTGGAACAAAGTTGTCCTCA | -0.205 |
| TTTACTTTAGAACAATCTGTGA | -0.223 |
| TCTGCATACACATAGATCCAGG | -1.05 |
| TTTTTTGCACACATGCTCCATT | -0.524 |
| TTGTCTGTGAAGGTGACCGAGG | -0.658 |
| TAACAAAAGTGAACTCTTCAGG | -0.296 |
| TTTCCTTATGAAACTTGGCTTC | -0.107 |
